26 compounds from PubChem BioAssay AID1565 (Sanford-Burnham Center for Chemical Genomics, 2009) can be followed below.

About 3,200 (1.1%) of roughly 290,000 compounds were called active. Many of the other results were omitted from the sample, so actives are more common in it than they were. Unmarked numbers belong to inactive results. Rule as the data show it: active = inhibition above about 60%; inactive = the rest.

In the experiment the target is Phosphoethanolamine/phosphocholine phosphatase (Homo sapiens) (UniProt Q8TCT1). Briefly: PubChem AID 1565. Conditions: recombinant PHOSPHO1, absorbance phosphatase assay; at 13.3 µM; stronger effect = higher value.
Phosphoethanolamine/phosphocholine phosphatase (Homo sapiens), sequence (Q8TCT1 whole entry, looked up): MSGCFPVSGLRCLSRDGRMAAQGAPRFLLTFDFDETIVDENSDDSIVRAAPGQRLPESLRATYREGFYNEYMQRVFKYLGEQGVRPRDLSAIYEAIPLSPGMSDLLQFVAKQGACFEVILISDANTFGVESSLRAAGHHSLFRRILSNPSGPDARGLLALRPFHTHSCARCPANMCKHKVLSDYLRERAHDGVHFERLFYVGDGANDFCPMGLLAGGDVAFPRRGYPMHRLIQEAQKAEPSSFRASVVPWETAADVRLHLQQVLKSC
In general, inhibition refers to the change of the read-out against control, counted positive when it falls. Turning to `COc1ccc(-c2noc(CCCC(=O)NC3CCCC3)n2)cc1OC`, the inhibition is 18.5%.
The result for `O=S(=O)(Cc1cc(Cl)nc(-c2cccnc2)n1)c1ccccc1` reads 17.6%; that for `O=C(O)c1ccccc1CSc1nc2ccccc2s1`, -3.9%.
The result for `O=Cc1c(NCCc2cccc(F)c2)c2ccccc2[nH]c1=O` reads 19.2%; that for `CC(NC(=O)CSc1nc2c(cc1C#N)CN(C)CC2)c1ccccc1` (stereo unspecified), 95.3% (active).
Turning to `CC(=O)Nc1ccc(N2C(=O)CC(Sc3nccc(C)n3)C2=O)cc1` (stereo unspecified), the inhibition is 19.2%.
For `CCOc1ccc(NC(=O)C(C)N2C(=O)c3ccccc3C2=O)cc1` (stereo unspecified), the inhibition is 24.3%.
As for `OCCN1CCN(C(=S)c2ccc(-c3ccccc3)cc2)CC1`, the inhibition was 71.4% (active).
On to `CC(C)C[C@H](NC(=O)N1CC(=O)Nc2ccccc21)C(=O)N[C@H](Cc1ccccc1)C(=O)O`, for which the inhibition was 33.8%.
Regarding `CCOC(=O)c1c(C)n(C)c2ccc(OC)c(NS(=O)(=O)CC)c12`, the inhibition is -2.4%.
Regarding `COC(=O)c1ccc(NC(=O)CSc2nnc(-c3ccncc3)n2C)cc1`, the inhibition was -5.5%.
On to `CCOC(=O)c1ccc(Nc2cc(C)nc3nc(C)nn23)cc1`, for which the inhibition is -1.2%.
For `COc1ccc(C(=O)N2CCCN(C)CC2)c(OC)c1`, the inhibition is -0.8%.
To `C/C(=C\c1ccco1)C1Nc2cccc3cccc(c23)N1` belongs 94% (active).
`COc1ccc(Cl)cc1NC(=O)CN1CCN(C(=O)N2CCOCC2)CC1`: the inhibition is 4.5%.
With `CC(NC(=O)c1ccccc1C(=O)O)c1ccc(-n2ccnc2)cc1` (stereo unspecified), the inhibition was 8.3%.
Consider `CC(C)[C@@H]1COC(c2cccc(C3=N[C@H](C(C)C)CO3)c2)=N1`, for which the inhibition is -1.7%.
Regarding `CCc1nnc(NC(=O)CSCc2cc(=O)n3cc(C)sc3n2)s1`, the inhibition is 6.8%.
For the compound `CCOC(=O)Cc1csc(NC(=O)CSc2nnc(-c3cccnc3)n2Cc2ccco2)n1`, the inhibition was 17.3%.
For `CSc1ccc(S(=O)(=O)N2CCC(C(=O)NCCc3ccccc3)CC2)cc1`, the inhibition was 13.8%.
In the case of `Cn1c(Cn2nnc3ccccc32)nnc1SCC(=O)c1ccccc1F`, the inhibition was 68.8% (active).
As to `N#CC(C#N)=CN=c1ccn(Cc2ccc(Cl)cc2Cl)cc1`, the inhibition is 34%.
The result for `Cc1cc(C)nc(NC(=O)C(C)N2C(=O)c3ccccc3C2=O)n1` (stereo unspecified) reads -12.8%; that for `Cc1c(C(=O)NCC(c2ccco2)N2CCCC2)oc2ccc(Cl)cc12` (stereo unspecified), 7%.
As to `O=S1(=O)N=C(N(CCO)/N=C/c2ccccc2F)c2ccccc21`, the inhibition is 28.4%.
Regarding `CCCCn1c(SCC(=O)NCC2CCCO2)nc2ccc(N3CCOCC3)cc2c1=O` (stereo unspecified), the inhibition was -6.7%.
